Screening data deposited in PubChem BioAssay by National Center for Advancing Translational Sciences (NCATS).
VACV mCherry inh – qHTS for Stage-Specific Inhibitors of Vaccinia Orthopoxvirus: mCherry Reporter Primary qHTS; Vaccinia virus mCherry reporter infection, fluorescence; Potency, µM (top dose mostly 36.5 µM), usual class: inhibitors; hit rate 0.63% among 310,000; calls by dose curve; tested in A549 cells; note: nearly all actives have a fitted effect of over 35% in size
HCMV inh – qHTS Assay for inhibitors of the human cytomegalovirus (HCMV); HFF cells, HCMV-luciferase reporter, 72 h; active compounds read low; activity change, negative = inhibition, % at 57.5 µM; hit rate 4.5% among 410,000; AID 1259415, 2018; in the data active = activity change below about -60%; inconclusive = no clear call, values can overlap the other calls; inactive = above about -39%
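HFF cells seeded 16 h at 37C, treated with compounds, infected with luciferase-reporter HCMV at MOI 1 PFU/cell; luciferase read at 72 h post infection, normalized to buffer-only and Salinomycin controls.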
FMDV antiviral – High Throughput Screening for Foot and Mouth Disease Virus Antivirals. FMDV antiviral cell-based qHTS. Potency, µM (titrated, usually from 57.9 µM), most hits filed as inhibitors. hit rate 1.2% among 410,000. AID 1159524, 2015; calls by dose curve; tested in HEK293T cells; note: read-out not given here; nearly all actives have a fitted effect of over 45% in size
VACV Venus inh – qHTS for Stage-Specific Inhibitors of Vaccinia Orthopoxvirus: Venus Reporter Primary qHTS. Vaccinia virus Venus reporter expression, fluorescence. Potency, µM (top dose mostly 36.5 µM), most hits filed as inhibitors. hit rate 0.46% among 330,000. AID 720580, 2013; calls by dose curve; tested in A549 cells; note: nearly all actives have a fitted effect of over 30% in size
HCV inh – qHTS Assay for Inhibitors of Hepatitis C Virus (HCV). Huh7.5.1 HCVcc-Cre infection, luciferase reporter, 44 h. Potency, µM (series often up to 41.8 µM), usual class: inhibitors. hit rate 3.4% among 340,000. AID 651820, 2012; active = well fitted inhibition curve with a large enough effect; inconclusive = small, poorly fitted or top-dose-only effect, or another doubt; inactive = no such curve, though single readings can be large or run the other way
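After 44 h co-culture of compound, cells and HCVcc-Cre (~0.5 moi), substrate is added for 15 min at room temperature and luciferase measured over 15 sec. Cells were seeded at 1,000/well and pre-cultured 4 h.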
Of the large screens only hits and unclear results are named; the others gave an inactive call; ! = a repeat was not active. A selection: hits, their analogues and other compounds. The true share with any hit is near 7.3%.

N#CN=c1snc(-c2ccccc2)n1-c1ccc(Cl)cc1	VACV mCherry inh 5.62µM, VACV Venus inh 3.55µM (no result: HCMV inh, FMDV antiviral, HCV inh)
O=C(CCSc1nc(-c2ccco2)cc(C(F)(F)F)n1)NCC1CCCO1 (stereo unspecified)	HCV inh 10µM (no result: VACV mCherry inh)
O=C(NC(Cc1c[nH]c2ccccc12)C(=O)Nc1ccc(F)cc1)c1cccs1 (stereo unspecified)	VACV mCherry inh inconclusive, HCMV inh inconclusive
COc1ccc(N2CCN(C(=O)CN(C)S(=O)(=O)c3cccs3)CC2)cc1	HCMV inh -99.8!
Cc1c(C(=O)NCCN2CCOCC2)cnn1-c1nccc(-c2cc3ccccc3o2)n1	none (no result: HCMV inh, HCV inh)
CCOc1ccccc1NC(=O)Cn1c(=O)n(-c2ccc(Cl)cc2)c(=O)c2oc3ccccc3c21	none (no result: HCV inh)
CC(C)CCn1c(N2CCC(C(N)=O)CC2)nc2c1c(=O)[nH]c(=O)n2C	HCMV inh -93.7
COc1ccc(-c2csc(Nc3cccc(C)n3)n2)cc1	VACV mCherry inh inconclusive, HCV inh inconclusive
CC(C)CC(=O)Nc1ccc(Nc2ccccc2)cc1	HCV inh 2.8µM
CC(C)NCCCCOc1ccc(Br)cc1Cl	HCMV inh inconclusive, HCV inh 10µM
CC(=O)Nc1ccccc1OCC(=O)NC(C)c1ccccc1 (stereo unspecified)	none (no result: VACV mCherry inh, VACV Venus inh)
Cc1ccc(C)n1-c1ccc(N2CCOCC2)cc1	HCMV inh -73.2, HCV inh inconclusive (no result: VACV mCherry inh, VACV Venus inh)
Cc1ccccc1N1CC(O)(c2cccs2)[N+]2=C1CCCC2 (stereo unspecified)	HCMV inh -60, HCV inh inconclusive
COc1ccc2o/c(=N\O)c(C(=O)Nc3ccc(C)cc3)cc2c1	VACV Venus inh inconclusive, HCV inh 10µM
O=C1CC(c2ccccc2)=Nc2ccc(Br)cc2N1	HCMV inh -68.5
COc1ccccc1N1CCN(C(=O)C2CCCN(S(=O)(=O)c3ccc4c(c3)oc(=O)n4C)C2)CC1 (stereo unspecified)	HCMV inh -60!, FMDV antiviral 25µM, HCV inh inconclusive
CCOC(=O)C1CCCN(C(=O)c2ccc3c(c2)N(C)C(=O)/C(=C/c2ccccc2Cl)S3)C1 (stereo unspecified)	FMDV antiviral inconclusive, HCV inh 11.2µM
O=C(NC(=S)Nc1ccccc1O)c1cncc(Br)c1	VACV mCherry inh 14.1µM, HCMV inh inconclusive, VACV Venus inh inconclusive
Cc1ccc(NS(=O)(=O)c2ccc(NC(=O)c3cccc(NC(=O)C(C)C)c3)cc2)cc1	FMDV antiviral inconclusive, VACV Venus inh inconclusive, HCV inh 10µM (no result: VACV mCherry inh)
O=C(O)[C@@H]1[C@H]2C[C@H]3c4[nH]c5ccccc5c4CCN3C[C@@H]2CC[C@@H]1O	none
COc1ccc(OC)c(C2(O)CSC(=Nc3cccnc3)N2Cc2ccco2)c1 (stereo unspecified)	FMDV antiviral inconclusive, HCV inh inconclusive
Cc1ccc(Oc2c(C(N)=O)cc([N+](=O)[O-])cc2[N+](=O)[O-])cc1	FMDV antiviral inconclusive, VACV Venus inh inconclusive, HCV inh 3.55µM
CCCCN(CC)C(=O)CSc1nc2c(sc3ccccc32)c(=O)n1CCc1ccccc1	none (no result: HCV inh)
Cc1c(C(=O)N/N=C/c2ccccc2)[nH]c2ccc(Cl)cc12	HCMV inh -70.3, VACV Venus inh inconclusive, HCV inh inconclusive
O=C(N/N=C/c1ccccc1)c1c(O)c2ccccc2[nH]c1=O	HCMV inh -91.6, HCV inh inconclusive
CC(C)C(=O)Nc1cccc(C(=O)Nc2cc([N+](=O)[O-])ccc2Cl)c1	HCMV inh inconclusive, HCV inh inconclusive (no result: VACV mCherry inh, VACV Venus inh)
CC(C)(C)C(=O)N1CCN(c2ccc(NC(=O)c3ccc4c(c3)OCCO4)cc2)CC1	HCMV inh -67.5, FMDV antiviral 31.6µM, HCV inh 10µM
COc1ccc(-c2cc(C(=O)Nc3cccc(O)c3)on2)cc1OC	none (no result: HCV inh)
COc1cccc(NC(=O)CCc2nnc3n(CC(C)C)c(=O)c4ccccc4n23)c1	none (no result: HCV inh)
CC(C)C1Nc2ccc(S(N)(=O)=O)cc2C2C=CCC21 (stereo unspecified)	HCV inh 11.2µM
CCCCNC(=O)c1ccc(CNc2c(N3CCC(C(=O)OCC)CC3)c(=O)c2=O)cc1	HCMV inh -61.2!, HCV inh inconclusive
CC(=O)Nc1nc(C)c(-c2csc(Nc3ccccn3)n2)s1	VACV mCherry inh inconclusive, VACV Venus inh inconclusive, HCV inh 10µM
COc1ccc(NC(=O)O/N=C/c2c(C)nn(C(C)(C)C)c2C)cc1	HCMV inh inconclusive, FMDV antiviral inconclusive (no result: VACV mCherry inh, VACV Venus inh)
CCOC(=O)Cn1c2c(c(=N)c3c1CCC3)CCCC2	HCMV inh inconclusive
COc1ccc2[nH]c3c(c2c1)CCN1C(=O)C(CC(=O)NCCC2=CCCCC2)C[C@H](C(=O)N2CCOCC2)[C@@]31C (stereo partly specified)	VACV Venus inh inconclusive, HCV inh inconclusive
COc1ccccc1CN1CCCC2(CCN(C(C)=O)CC2)C1	none (no result: VACV mCherry inh, HCMV inh, VACV Venus inh, HCV inh)
CC(C)(C)C(=O)Cn1ncc(Br)c(Br)c1=O	HCMV inh -101, FMDV antiviral inconclusive, HCV inh 10µM (no result: VACV mCherry inh, VACV Venus inh)
CN1CCN(c2nnc(-c3ccc(F)cc3)c3ccccc23)CC1	VACV mCherry inh inconclusive
Cc1nc2ccc3nc(NC(=O)c4ccc5c(c4)OCCO5)sc3c2s1	HCMV inh -106, HCV inh inconclusive
CN(C1CCCCC1)S(=O)(=O)c1ccc2c(c1)c(=O)c(C(=O)N1CCN(c3ccccc3)CC1)cn2C	none (no result: HCV inh)
COc1cccc(CNC(=O)Cc2csc(NC(=O)Nc3ccccc3OC)n2)c1	HCV inh 5.62µM
COc1ccccc1CNC(=O)c1cc2c(C)nn(Cc3ccc(F)cc3)c2s1	HCV inh 7.1µM (no result: VACV mCherry inh)
COc1ccc(C(CC(C)=O)c2c(O)c3ccccc3oc2=O)cc1OC (stereo unspecified)	none (no result: HCV inh)
Oc1ccc2ccccc2c1CN1CCCCC1	VACV mCherry inh inconclusive
CN1/C(=C/c2cccc[n+]2CCO)Sc2ccccc21	HCMV inh inconclusive
Cc1ccc(C2(c3ccc(C)cc3)CC2C(=O)Nc2ccc([N+](=O)[O-])cc2O)cc1 (stereo unspecified)	HCMV inh -102, VACV Venus inh inconclusive, HCV inh 3.5µM
c1ccc(COC(CN2CCCCCC2)CN2CCCCCC2)cc1	HCV inh 10µM (no result: VACV mCherry inh, VACV Venus inh)
COc1ccc(Cl)cc1Nc1cc(C)nc2ccccc12	HCMV inh -87, FMDV antiviral inconclusive, HCV inh 11µM (no result: VACV mCherry inh, VACV Venus inh)
COc1ccc(N2CCN(C(=O)C3CCCN(S(=O)(=O)c4ccc5c(c4)oc(=O)n5C)C3)CC2)cc1 (stereo unspecified)	FMDV antiviral inconclusive
CCCCN(CCCC)CCCNC(=O)c1ccc2nc(N3CCCCC3)sc2c1	none (no result: HCV inh)
COc1ccc2c(c1)C(C(Nc1ccccc1)c1ccc(Cl)cc1)C(=O)N2C (stereo unspecified)	none (no result: VACV mCherry inh, FMDV antiviral, VACV Venus inh, HCV inh)
Cc1ccc(Cl)cc1NC(=O)C(=O)NCC(c1cccnc1)N1CCc2ccccc21 (stereo unspecified)	FMDV antiviral inconclusive (no result: HCV inh)
COC(=O)C1(C)COP(=O)(Nc2ccc(OC)cc2)OC1 (stereo unspecified)	none (no result: HCV inh)
COc1ccccc1CCn1cnc(-c2ccc(F)cc2F)c1CC(C)C	HCMV inh -84 (no result: VACV mCherry inh, FMDV antiviral, VACV Venus inh, HCV inh)
CCn1nc(C)c(NC(=O)CCCSc2nc(-c3ccco3)cc(C(F)(F)F)n2)c1C	FMDV antiviral inconclusive, VACV Venus inh inconclusive, HCV inh 2µM
